Screening results: PubChem BioAssay, National Center for Advancing Translational Sciences (NCATS)
Sampled rows, rich in hits. Any-hit rate of the full collection: about 2.5%.
POLK inh = blocks human DNA polymerase kappa activity | Potency, µM (series often up to 107 µM), most hits filed as inhibitors | actives 0.53% (n = 400,000) | AID 588579 | Q9UBT6 | purified Pol kappa, fluorescent DNA synthesis assay, 10 min
Target sequence (Q9UBT6 whole entry, looked up): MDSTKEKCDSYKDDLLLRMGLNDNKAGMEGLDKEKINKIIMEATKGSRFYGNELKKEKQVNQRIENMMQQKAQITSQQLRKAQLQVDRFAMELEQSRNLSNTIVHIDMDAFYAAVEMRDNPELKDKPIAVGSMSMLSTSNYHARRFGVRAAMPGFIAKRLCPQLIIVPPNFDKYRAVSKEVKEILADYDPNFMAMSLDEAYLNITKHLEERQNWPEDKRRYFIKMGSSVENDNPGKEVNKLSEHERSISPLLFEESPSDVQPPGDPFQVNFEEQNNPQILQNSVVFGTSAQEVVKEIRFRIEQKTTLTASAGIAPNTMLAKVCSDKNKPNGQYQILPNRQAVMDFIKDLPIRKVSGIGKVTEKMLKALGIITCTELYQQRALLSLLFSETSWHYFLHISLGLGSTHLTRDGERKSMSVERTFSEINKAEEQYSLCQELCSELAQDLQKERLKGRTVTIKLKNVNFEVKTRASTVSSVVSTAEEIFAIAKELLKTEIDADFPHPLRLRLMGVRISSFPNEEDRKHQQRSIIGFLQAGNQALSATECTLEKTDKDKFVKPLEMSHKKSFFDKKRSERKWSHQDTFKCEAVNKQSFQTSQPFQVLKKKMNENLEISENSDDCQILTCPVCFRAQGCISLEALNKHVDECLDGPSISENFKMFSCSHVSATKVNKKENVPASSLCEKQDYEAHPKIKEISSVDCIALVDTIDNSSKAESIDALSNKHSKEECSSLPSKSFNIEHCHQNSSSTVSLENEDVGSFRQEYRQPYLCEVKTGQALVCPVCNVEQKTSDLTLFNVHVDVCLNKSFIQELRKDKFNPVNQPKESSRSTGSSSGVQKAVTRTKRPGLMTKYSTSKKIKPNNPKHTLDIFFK
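Readout: fluorescence, taken kinetically at 0 and 10 min. Conditions: 10 nM Pol kappa, 15 min RT compound preincubation, 50 nM substrate final. Controls: enzyme-free buffer wells.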
L3MBTL1 inh = blocks human L3MBTL1 | Q9Y468 | AlphaScreen L3MBTL1–H3K9me1 peptide binding | Potency, µM (titrated, usually from 57.1 µM), actives largely listed as inhibitors | actives 0.66% (n = 230,000) | AID 485360; note: nearly all actives have a fitted effect of over 60% in size
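L3MBTL1 50 nM + b-AHA-H3(1-15)K9me1 75 nM, 30 min RT; compound added, 30 min RT; streptavidin donor/Ni-chelate acceptor beads 10 ug/mL each final, 30 min RT dark; AlphaScreen read.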
Pol iota inh = DNA polymerase iota (human) inhibition; Q9UNA4; Pol iota fluorescent replication assay, 10 min; Potency, µM (top dose mostly 115 µM), usual class: inhibitors; actives 1% (n = 390,000); AID 588590
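Fluorescent replication assay read twice, at 0 min and 10 min after adding 50 nM (final) substrate. Enzyme (10 nM) and compounds were first incubated 15 min at room temperature; enzyme-free buffer wells were negative controls.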
POLH inh = blocks human DNA polymerase eta activity. Q9Y253. recombinant Pol eta, fluorescent DNA replication assay. Potency, µM (series often up to 114 µM), usual class: inhibitors. actives 1.2% (n = 390,000). AID 588591
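Pol eta (10 nM) was preincubated with compounds for 15 min at room temperature, after which fluorescent replication substrate (50 nM final) was added to start the reaction. Fluorescence was read kinetically at 0 and 10 min.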
WRN inhibitor = WRN helicase (human) inhibition. Q14191. WRN helicase unwinding, fluorescent forked duplex, kinetic. Potency, µM (series often up to 114 µM), usual class: inhibitors. actives 0.46% (n = 360,000); note: nearly all actives have a fitted effect of over 55% in size
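Kinetic fluorescence helicase assay: unwinding of a quenched forked DNA duplex (100 nM final) with 2 mM ATP final raises red fluorescence (525/598 nm). Compounds sat 15 min at room temperature with 20 nM WRN beforehand.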
POLB inh = inhibitors of human DNA polymerase beta | P06746 | AID 485314 | actives 1.3% (n = 340,000) | Potency, µM (doses to about 114 µM), hits mostly inhibitors | Pol beta primer extension/strand displacement, fluorescence kinetic
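Pol beta (10 nM) was preincubated with compound for 15 min at room temperature. The reaction was then started with 50 nM substrate and read immediately and after a further 10 min at room temperature.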
Numbers stand for hits; [ ] = dose if it differs, or a comment. Calls come from the whole dose curve; as a rule, active = well fitted curve in the direction sought with a large enough effect; inconclusive = small, poorly fitted or top-dose-only effect, or another doubt; inactive = no such curve, though single readings can be large; an effect the other way counts as inactive or inconclusive.

For COc1cc(/C=C2\COC/C(=C\c3ccc(O)c(OC)c3)C2=O)ccc1O the results were POLK inh inactive, L3MBTL1 inh inconclusive, Pol iota inh inconclusive, POLH inh inconclusive, WRN inhibitor inactive[11.6 µM] and POLB inh inactive.
Screening O=C(/C=C/c1ccco1)NC(=S)Nc1cccc(-c2nc3ccccc3o2)c1 returned POLK inh 79µM, L3MBTL1 inh inactive, Pol iota inh inconclusive, POLH inh 32µM, WRN inhibitor 50µM and POLB inh 28µM.
For O=C(/C=C/c1ccco1)NC(=S)Nc1ccccc1 the results were POLK inh inconclusive, L3MBTL1 inh inactive[2.29 µM], Pol iota inh inconclusive, POLH inh inconclusive, WRN inhibitor inactive[11.6 µM] and POLB inh inconclusive.
Screening COc1cc(/C=N/Nc2ccccc2[N+](=O)[O-])cc(OC)c1O returned POLK inh inactive, L3MBTL1 inh inconclusive, Pol iota inh inactive, POLH inh inactive, WRN inhibitor inactive and POLB inh inactive.
Screening COC(=O)CSCC(=O)Nc1cc2c(cc1C(C)=O)OCO2 returned POLK inh inactive, L3MBTL1 inh inactive, Pol iota inh inactive, POLH inh inactive, WRN inhibitor inactive and POLB inh inactive.
Cc1ccc2c(CC(=O)Nc3ccc(S(=O)(=O)Nc4nc(C)cc(C)n4)cc3)coc2c1 was read as POLK inh inactive, Pol iota inh inactive, POLH inh inactive and POLB inh inactive.
O=S(=O)(NCC(O)COCc1ccco1)c1cccs1 (stereo not given) was read as POLK inh 35µM, L3MBTL1 inh inconclusive, Pol iota inh 22µM, POLH inh 20µM, WRN inhibitor inconclusive and POLB inh 22µM.
Screening Cn1c(SCC(=O)c2ccc(O)c(O)c2)nnc1-c1cccs1 returned POLK inh 79.4µM, L3MBTL1 inh inactive, Pol iota inh 28.2µM, POLH inh 22.4µM, WRN inhibitor inconclusive and POLB inh 3.55µM.
COc1ccc(CN2CCNC(=O)C2CC(=O)N(C)Cc2nc(C)cs2)c(OC)c1 (stereo not given) was read as POLK inh inactive, Pol iota inh inactive, POLH inh inactive, WRN inhibitor inactive and POLB inh inactive.
`COC(=O)c1c(N(S(C)(=O)=O)S(C)(=O)=O)sc2c1CCN(c1ncc(C(F)(F)F)cc1Cl)C2` gave POLK inh inactive, Pol iota inh 32µM, POLH inh inactive, WRN inhibitor inactive and POLB inh inactive.
For O=C1C(=Cc2ccco2)CCCC1=Cc1ccco1 the results were POLK inh 50.1µM, Pol iota inh 20µM, POLH inh 22.4µM and WRN inhibitor inconclusive.
COc1cc(/C=C2/C(=N)N3C(=NC2=O)SN=C3S(C)(=O)=O)ccc1OS(=O)(=O)c1ccccc1 was read as POLB inh inactive.
COc1cccc2c1C(=O)c1c(O)c3c(c(O)c1C2=O)C[C@](O)(C(=O)CO)C[C@@H]3O[C@H]1C[C@H](N)[C@@H](O)[C@H](C)O1 was read as POLK inh inactive.
COc1ccc(C2CC(=O)N3CN(C4CCCCC4)CSC3=C2C#N)c(OC)c1 (stereo not given) was read as POLK inh inactive, Pol iota inh 7.94µM, POLH inh inactive and POLB inh inactive.
For COc1cc(-c2ccc(N=Nc3ccc4c(S(=O)(=O)O)cc(S(=O)(=O)O)c(N)c4c3O)c(OC)c2)ccc1N=Nc1ccc2c(S(=O)(=O)O)cc(S(=O)(=O)O)c(N)c2c1O the results were POLK inh 0.25µM.
`O=C(O)c1ccc(-n2ncc3c2/C(=C/c2cccc([N+](=O)[O-])c2)CC3)cc1` gave POLK inh inactive, Pol iota inh inconclusive, POLH inh 50.1µM, WRN inhibitor inactive and POLB inh inactive.
Screening COc1cccc(=O)c2c(C)n(C)c(C)c12 returned POLK inh inconclusive, L3MBTL1 inh inconclusive, Pol iota inh 39.8µM, POLH inh inconclusive, WRN inhibitor inactive and POLB inh 25.1µM.
`CC(=O)Oc1ccc(N2C(=O)C3C(C2=O)C2C=CC3C23CC3)cc1[N+](=O)[O-]` (stereo not given) gave POLK inh inactive, L3MBTL1 inh inactive, Pol iota inh inactive, POLH inh inactive, WRN inhibitor inactive and POLB inh inactive.
For O=C(O)/C=C/c1cnc2ccccc2n1 the results were POLK inh inactive, L3MBTL1 inh inactive, Pol iota inh inactive, POLH inh inactive, WRN inhibitor inactive and POLB inh inactive.
Screening Cc1ccc(-c2[nH]c3c(c2-c2c(-n4cccc4)n(C)c(=O)[nH]c2=O)c(=O)[nH]c(=O)n3C)cc1 returned POLK inh inactive, Pol iota inh inactive, POLH inh inconclusive and POLB inh inactive.
`COc1ccc(Cn2c(SCC(=O)NCc3ccccc3)nc3ccccc32)cc1` gave POLK inh inactive, Pol iota inh inactive, POLH inh inactive and POLB inh inactive.
CCN(CC)S(=O)(=O)c1cccc(C(=O)N/N=C/c2cc(OC)c(O)c(OC)c2)c1 was read as POLK inh inactive, L3MBTL1 inh inactive, Pol iota inh inactive, POLH inh inactive, WRN inhibitor inactive and POLB inh inactive.
`S=c1[nH]nc(-c2cc(-c3ccccc3)n[nH]2)n1/N=C/c1ccccc1` gave POLK inh inactive, Pol iota inh inactive, POLH inh inactive, WRN inhibitor inactive and POLB inh inactive.
Screening CCOC(=O)N1CCC(NC(=O)c2cn(-c3ccc(OC)cc3)c(=O)c3ccccc23)CC1 returned POLK inh inactive, L3MBTL1 inh inactive, Pol iota inh inactive, POLH inh inactive, WRN inhibitor inactive and POLB inh inactive.
Screening COc1ccc(C(C)=NNc2ccc([N+](=O)[O-])cc2S(=O)(=O)Nc2ccccc2C(=O)O)c(OC)c1 returned POLK inh inactive, L3MBTL1 inh inactive, Pol iota inh inactive, POLH inh 45µM and WRN inhibitor inactive[11.6 µM].
CO[C@@]1(NC(=O)Cc2cccs2)C(=O)N2C(C(=O)O)=C(COC(N)=O)CSC21 (stereo not given in full) was read as POLK inh 31.6µM.
Screening O=C(c1cccs1)N1CCN(S(=O)(=O)N2CCOCC2)CC1 returned POLK inh inactive, L3MBTL1 inh inactive, Pol iota inh inactive, POLH inh inactive, WRN inhibitor inactive and POLB inh inactive.
CC1(C)C=Cc2c(ccc3c2OC[C@H](c2ccc(O)cc2O)C3)O1 was read as POLK inh inactive, L3MBTL1 inh inactive, Pol iota inh inactive, POLH inh inactive and WRN inhibitor inactive.
CCN1C(C)=C(C)S/C1=C1\SC(=S)N(C2CCCCC2)C1=O was read as POLK inh inactive, L3MBTL1 inh inactive, Pol iota inh inactive, POLH inh inactive, WRN inhibitor inactive and POLB inh inactive.
Nn1cnnc1N/N=C/c1ccc(Cl)c([N+](=O)[O-])c1 was read as POLK inh inactive, L3MBTL1 inh inactive, Pol iota inh 3.16µM, POLH inh inactive, WRN inhibitor inactive and POLB inh inconclusive.
O=C(Nc1cccc(S(=O)(=O)NC2=NCCCCC2)c1)C1COc2ccccc2O1 (stereo not given) was read as POLK inh inactive, L3MBTL1 inh inactive, Pol iota inh inconclusive, POLH inh inconclusive, WRN inhibitor inconclusive and POLB inh 12.6µM.
